Measurements published in ChEMBL document CHEMBL3433997, “St. Jude Leishmania screening dataset” (2016).

Legend:
Assay type in all cases: functional
[1] = target: Solute carrier family 2, facilitated glucose transporter member 1 (Homo sapiens) (UniProt P11166); experiment: ST_JUDE_LEISH: Cytotoxicity at 2uM final concentration against transgenic Leishmania Mexicana promastigotes LmGLUT1 that are glucose transport deficient and complemented with the human glucose transporter GLUT1. Activity is measured by DNA content using SYBR green in vitro
[2] = target: Hexose transporter 1 (Plasmodium falciparum) (UniProt O97467); experiment: ST_JUDE_LEISH: Cytotoxicity at 2uM final concentration against transgenic Leishmania Mexicana promastigotes LmPfHT that are glucose transport deficient and complemented with the Plasmodium falciparum hexose transporter. Activity is measured by DNA content using SYBR green in vitro
[3] = target: Glucose transporter (Leishmania mexicana) (UniProt O61059); experiment: ST_JUDE_LEISH: Cytotoxicity at 2uM final concentration against transgenic Leishmania Mexicana promastigotes LmGT2 that are glucose transport deficient and complemented with the L. Mexicana glucose transporter 2. Activity is measured by DNA content using SYBR green in vitro

Sequence of Solute carrier family 2, facilitated glucose transporter member 1 (Homo sapiens) (P11166 whole entry): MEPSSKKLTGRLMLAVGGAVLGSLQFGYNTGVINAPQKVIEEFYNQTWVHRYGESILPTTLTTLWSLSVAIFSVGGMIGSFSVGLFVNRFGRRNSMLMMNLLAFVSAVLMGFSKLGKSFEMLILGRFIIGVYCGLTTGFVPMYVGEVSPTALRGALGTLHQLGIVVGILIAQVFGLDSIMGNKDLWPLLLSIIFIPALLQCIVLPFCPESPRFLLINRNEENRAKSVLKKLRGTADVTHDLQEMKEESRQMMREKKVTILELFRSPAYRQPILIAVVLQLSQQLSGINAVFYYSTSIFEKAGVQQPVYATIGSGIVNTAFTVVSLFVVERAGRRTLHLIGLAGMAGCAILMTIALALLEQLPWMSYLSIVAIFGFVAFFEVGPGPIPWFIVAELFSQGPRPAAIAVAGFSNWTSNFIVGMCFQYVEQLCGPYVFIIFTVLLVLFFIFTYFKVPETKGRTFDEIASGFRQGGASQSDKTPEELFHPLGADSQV

Row | Structure (SMILES) | inhibition [1] [%] | inhibition [2] [%] | inhibition [3] [%]
1 | N=C(NCCc1ccc(Cl)c(Cl)c1)c1ccc2ccccc2c1 | 3.61 | -1.48 | -2.5
2 | O=C(Cc1ccc(NC(=O)c2ccc(O)c(-c3ccc(Cl)c(Cl)c3)c2)cc1)NCc1cccc(C(F)(F)F)c1 | 2.33 | 2.65 | 1.16
3 | Cc1ccccc1Cc1cccc(/N=C(\N)Nc2ccc(Cl)cc2)n1 | 5.38 | 5.38 | 2.51
4 | COc1ccccc1-c1cccc(CNC2CCN(CC3Cn4c(=O)ccc5ccc(F)c3c54)CC2)c1 (stereo not drawn) | 15 | 31.3 | 54.7
5 | O=C(N[C@@H](Cc1ccccc1)C(=O)NCc1cccc2ccccc12)c1ccc(O)c(-c2ccc(Cl)c(Cl)c2)c1 | 0.35 | 2.09 | 0.79
6 | FC(F)(F)c1ccc2[nH]c(-c3ccc(-c4cccc(CNCC5CCCO5)c4)cc3)nc2c1 (stereo not drawn) | 3.87 | 2.83 | 2.68
7 | CN1CCCC(CN2CCN(Cc3ccc(-c4cccc(-c5nc6ccccc6[nH]5)c4)cc3)CC2)C1 (stereo not drawn) | 3.67 | 2.47 | 3.47
8 | COc1ccc(Cl)c(CC2c3cc(O)c(Cl)cc3CCN2C)c1 (stereo not drawn) | -0.53 | -0.87 | -1.58
9 | Cc1oc(-c2ccc(Cl)cc2)cc1C(=O)NCCC1CCN(CCCCCNC(=O)/C=C/c2ccc(Cl)c(Cl)c2)CC1 | -0.57 | -1.53 | -2.41
10 | Cc1ccc(O)c(-c2cc(C(=O)Nc3ccc(S(=O)(=O)N4CCCCC4)cc3)[nH]n2)c1 | 3.32 | 1.22 | 1.19
11 | CN(CCCNc1ccc(C(=O)Nc2ccc(C(F)(F)F)cc2)cc1[N+](=O)[O-])Cc1ccccc1 | 1.17 | -0.19 | -3.45
